AmpC inh no detg: AmpC beta-lactamase inhibition without detergent; P00811; AmpC nitrocefin hydrolysis, absorbance 480 nm, 0.0001% Triton; 330,000 tested, 0.52% active; Potency, µM (highest dose often 57.1 µM), usual class: inhibitors; note: nearly all actives have a fitted effect of over 20% in size
Target sequence (P00811 whole entry, looked up): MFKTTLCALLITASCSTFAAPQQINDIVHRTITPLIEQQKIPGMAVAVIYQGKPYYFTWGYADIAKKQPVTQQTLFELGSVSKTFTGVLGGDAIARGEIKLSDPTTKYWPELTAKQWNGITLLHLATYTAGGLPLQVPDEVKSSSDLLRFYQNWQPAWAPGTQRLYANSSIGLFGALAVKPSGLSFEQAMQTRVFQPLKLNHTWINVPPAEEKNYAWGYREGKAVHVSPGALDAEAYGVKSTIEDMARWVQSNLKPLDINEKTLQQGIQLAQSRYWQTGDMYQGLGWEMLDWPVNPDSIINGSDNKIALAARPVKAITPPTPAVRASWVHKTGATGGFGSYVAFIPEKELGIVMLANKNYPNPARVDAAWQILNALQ
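20 mM phosphate pH 7.0 + 0.01% (detergent screen) or 0.0001% Triton X-100; 5.3 nM AmpC reagent; cpd preinc 15 min RT; nitrocefin (800 uM stock) to start; A480 q20 s × 4 min; Activity was normalised to no-enzyme and no-compound control wells.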
Shiga toxin inh: blocks Shiga toxin action in Vero cells; AID 2315; inhibition, % at 38.7 µM; 290,000 tested, 9.2% active; Vero cells, Shiga toxin protein synthesis inhibition reporter; in the data active = inhibition mostly above about 28%, no sharp cut-off; inactive = mostly below about 43%
NS1 function inh: inhibitors of influenza NS1 protein function | Potency, µM (highest dose often 46.1 µM) | 270,000 tested, 0.4% active | AID 2326; calls by dose curve; note: actives are rising curves; nearly all actives have a fitted effect of over 50% in size
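S. cerevisiae expressing influenza A NS1, grown in glucose, washed, then diluted 1:100 into pH 6.0 -URA galactose medium with 23 nl compound. Growth recovery read as OD600; NS1-free strain serves as control.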
AmpC detergent: AmpC beta-lactamase inhibition with detergent present | Potency, µM (titrated, usually from 114 µM), most hits filed as inhibitors | AID 485294 | 370,000 tested, 0.041% active | P00811 | AmpC hydrolysis of nitrocefin, absorbance 480 nm, 0.01% Triton; note: nearly all actives have a fitted effect of over 25% in size
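20 mM phosphate pH 7.0 + 0.01% (detergent screen) or 0.0001% Triton X-100; 5.3 nM AmpC reagent; cpd preinc 15 min RT; nitrocefin (800 uM stock) to start; A480 q20 s × 4 min; Activity was normalised to no-enzyme and no-compound control wells.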
CHX counter: affects cycloheximide protein synthesis inhibition readout, counter-screen | cell reporter, cycloheximide protein synthesis inhibition counterscreen | max response, % | 300,000 tested, 12% active | AID 2314; in the data active = max response mostly above about 13%, no sharp cut-off; inactive = mostly below about 14%; note: read at 38.3 µM for the half of the compounds with a filed dose
Hits are given with their value; - = inactive; ? = inconclusive; . = no result given; + = active, no number; [ ] = dose if it differs, or a comment. The sample as a whole holds a higher share of hits than the screen did. Unless noted, calls come from the whole dose curve; as a rule, active = well fitted curve in the direction sought with a large enough effect; inconclusive = small, poorly fitted or top-dose-only effect, or another doubt; inactive = no such curve, though single readings can be large; an effect the other way counts as inactive or inconclusive.

SMILES | AmpC inh no detg | Shiga toxin inh | NS1 function inh | AmpC detergent | CHX counter
CCCCCN=C(C)c1c(O)c2ccccc2oc1=O | - | 65 | - | ? | 42
Cn1ncc(Cl)c1C(=O)Nc1nc2ccc(Cl)cc2s1 | - | 56 | - | ? | 66
O=C(Nc1nc2c(s1)CCCC2)c1cc(-c2ccc3c(c2)OCO3)nc2ccccc12 | - | - | - | - | 26.3
CCc1ccc2c(Cl)c(C(=O)N/N=C/c3c[nH]c4ccccc34)sc2c1 | - | - | - | - | 22
CN(C)c1nc2sc3c(c2c(=O)n1C)CC(C)(C)OC3 | - | 44 | - | ? | 11
S=C(N/N=C1\CCc2ccccc21)NC1CCCCC1 | - | 112.0 | - | - | 32.5
Cc1ccc2oc(C(=O)NC3CCS(=O)(=O)C3)c(C)c2c1 (stereo unspecified) | - | 35.0 | - | - | 29.9
O=C(Nc1ccc(Cl)cc1)O/N=C(\c1ccccc1)c1ccccn1 | - | - | - | - | 21
Cc1cc(NC(=O)c2cc(-c3ccc(C)c(C)c3)nc3ccccc23)no1 | - | 20.1 | - | ? | -
CN(C)c1ccc(N=Cc2cccn2C)cc1 | - | 107 | - | - | 85
Cc1cc(C(=O)COC(=O)c2ccc(O)cc2)c(C)n1CC1CCCO1 (stereo unspecified) | - | 107 | . | - | 59
CCOc1ccc(CNC(=O)c2cnc3sc(N4CCC(C)CC4)nn3c2=O)cc1OC | . | . | . | - | .
N#Cc1c(NC(=O)c2ccc([N+](=O)[O-])o2)sc2c1CCC2 | - | 96.9 | - | - | 27.8
CC1CCCCC1NC(=O)c1ccc(S(=O)(=O)NCc2ccco2)cc1 (stereo unspecified) | - | 62 | - | ? | 40
CSc1nccc(NC(=O)c2cccc(Br)c2)n1 | - | - | - | - | 22.6
COc1cc2cc(CNc3ccccc3)c(=O)n(CC(=O)Nc3ccccc3)c2cc1OC | . | . | . | - | .
O=C(CSc1nc2ccccc2o1)NCc1ccc2c(c1)OCO2 | ? | 27.3 | - | ? | 14.5
COc1ccccc1CN1CC(C(=O)NCc2nc3ccccc3n2C)CCC1=O (stereo unspecified) | - | - | - | - | -
Cc1ncoc1C(=O)N1CCc2c([nH]c3ccccc23)C1C(C)(C)C (stereo unspecified) | - | - | - | - | -
CCc1ccc(Nc2ncc3c(n2)CC(c2ccc(OC)cc2)CC3=O)cc1 (stereo unspecified) | - | - | - | - | -
Oc1cccc(/C=N\Nc2nncc(-c3ccccc3)n2)c1 | - | 50.2 | - | - | 64.2
Cc1c(C(=O)NCC2CCCO2)oc2ccc3c(c12)C(=O)CC(C)(C)O3 (stereo unspecified) | - | 75 | - | - | 40
Cn1c(N)c(C(=O)CSc2ccccn2)c(=O)n(C)c1=O | - | 47 | - | ? | -
COc1ccc(S(=O)(=O)N2CCCCC2)cc1NC(=O)C1COc2ccccc2O1 (stereo unspecified) | - | . | . | - | .
O=C(Cc1nc(=O)c2ccccc2s1)Nc1ccccc1 | - | 67 | - | - | 59
SMILES | AmpC inh no detg | Shiga toxin inh | NS1 function inh | AmpC detergent | CHX counter
CCc1ccc2oc(-c3cccc(NC(=O)c4ccc(N5CCC(C)CC5)c([N+](=O)[O-])c4)c3)nc2c1 | . | . | . | - | .
C=CCn1cc(C=C2C(=O)NC(=O)NC2=O)c2ccccc21 | - | - | ? | - | -
N#Cc1cc2c(nc1SCc1ccccc1)CCCCC2 | - | - | - | - | -
COc1ccc(CCN(C)CC(=O)Nc2cc(C)nc3ccccc23)cc1OC | - | - | - | - | -
COc1ccc(C(=O)N2CCN(c3cccc(C)c3C)CC2)cc1S(=O)(=O)NC1CC1 | - | . | . | - | .
CC(O)[C@@H]1NC(=O)[C@H](CCCN)NC(=O)[C@@H](Cc2c[nH]c3ccccc23)NC(=O)[C@H](Cc2ccc(O)cc2)NC(=O)[C@@H](NC(=O)[C@H](N)Cc2ccccc2)CSSC(C)(C)C(C(=O)N[C@H](C(N)=O)[C@@H](C)O)NC1=O (stereo partly specified) | . | - | . | . | -
O=C(CN1CCN(C(=O)c2cccs2)CC1)NC1CCCCC1 | - | - | - | - | -
CCN(CC)S(=O)(=O)c1ccc(N2CCc3ccccc3C2)nc1 | - | - | - | ? | 36.9
CCN(CC(=O)NCc1cccs1)C(=O)c1cccc(S(=O)(=O)N2CCc3ccccc32)c1 | - | - | - | - | -
O=S(=O)(NCC(c1ccc2c(c1)OCO2)N1CCOCC1)c1ccccc1 (stereo unspecified) | - | . | . | ? | .
CCOc1ccc(OCC)c(NC(=O)c2cc(S(=O)(=O)N3CCc4ccccc43)cn2C)c1 | . | . | . | - | .
Cc1cccc(C)c1OCCn1nnc2ccccc21 | - | - | - | - | -
CC(C)(C)C(=O)Nc1ccc2oc(-c3cc(F)c(F)cc3Cl)nc2c1 | - | - | - | - | 41.9
NC(=O)c1c(NC(=O)c2cccnc2)sc2c1CCCC2 | - | 72.6 | . | ? | -
CCOc1ccc(-c2cc(CCCC(=O)NCCC(C)C)no2)cc1 | - | 134 | . | - | 25
c1ccc(Nc2c(-c3ccco3)nc3ccccn23)cc1 | - | - | - | - | -
COc1ccc(NC(=O)CSc2nc(C)cc(C)c2C(=O)Nc2cccc(C)c2)cc1 | . | . | . | - | .
CCCCCCOC(=O)C[N+](C)(C)CCOC1CC2CCC1(C)C2(C)C (stereo unspecified) | ? | - | - | - | 19.3
COC(=O)c1c(/N=C/N(C)C)sc2c1CCN(c1ncc(C(F)(F)F)cc1Cl)C2 | - | - | ? | - | 28
O=C(NCc1ccccc1F)C1CCCN1C(=O)Nc1ccc(F)cc1 (stereo unspecified) | - | . | - | - | -
Cc1ccc(C(=O)N=c2sccn2C)cc1C | - | - | - | - | -
Nc1nc(-c2cc3c(cc2Cl)OCCO3)cs1 | - | 44 | - | - | 40
Clc1ccc(Sc2ccccn2)cc1 | - | . | - | - | -
CN1CCN(/N=C/c2ccc(N(C)c3ccccc3)cc2)CC1 | -[2.29 µM] | 59.2 | - | - | 33.9
Cc1ccc(NC(=O)ON=C2CCCC2)cc1 | - | + | - | - | 55
SMILES | AmpC inh no detg | Shiga toxin inh | NS1 function inh | AmpC detergent | CHX counter
Cn1c(SCc2ccc(C#N)cc2Cl)nc2ccccc21 | - | - | - | - | 40
Cc1ccc(/C=N/NC(=O)c2cccnc2)o1 | - | - | . | - | -
O=C(CS(=O)(=O)c1ccccc1)c1ccc2c(c1)OCCO2 | - | 58 | - | - | 45
COc1cccc(NC(=O)C(C)(C)C)c1 | - | . | . | ? | .
CC(CNC(=O)COc1ccccc1)OC(=O)Nc1ccc(Cl)c(Cl)c1 (stereo unspecified) | - | - | - | - | -
S=C(Sc1ccc(Cl)cc1)Sc1ccc(Cl)cc1 | - | - | - | - | 20.9
Cn1cc([N+](=O)[O-])c(C(=O)Nc2ccc(C3CCCCC3)cc2)n1 | - | 86.0 | - | - | 46.2
COc1cccc(C2=NOC(C(=O)N3CCC4(CC3)OCCO4)C2)c1 (stereo unspecified) | - | 96.5 | - | - | 52.4
COc1ccc(OC)c(NC(=O)Cn2c(C)nc3ccccc3c2=O)c1 | - | 82 | - | - | 32
Cc1cccc(OCCCCn2nnc3sc4c(c3c2=O)CCC(C)C4)c1 (stereo unspecified) | . | . | . | - | .
CC(=O)N1CCC(N(C(=O)Nc2ccc(C)c(C)c2)C2CCCC2)CC1 | - | - | - | - | 14
COc1ccc(CCC2(C)NC(=O)N(C(C)C(=O)N3c4ccccc4CC3C)C2=O)cc1 (stereo unspecified) | - | . | . | - | .
Cn1cc([N+](=O)[O-])c(C(=O)Nc2ccc3nc(-c4ccccc4)[nH]c3c2)n1 | - | 46.7 | - | ? | 41.7
